PubChem BioAssay (Tox21)
Results filed as inconclusive are left out. Calls of active or inactive are those of the source. Calls follow the shape of the dose curve; as a rule, active = well fitted cell-killing curve with a large enough effect in the repeat runs; inconclusive = weak or mixed curves, or effect the other way; inactive = flat fitted curve, though single readings scatter.

experiment: qHTS assay to identify small molecule antagonists of the estrogen receptor alpha (ER-alpha) signaling pathway using the BG1 cell line in the presence of 0.1 nM 17-beta-estradiol - cell viability counter screen (AID 1259241); conditions: VM7Luc4E2 (BG1) viability, CellTiter-Fluor protease, 22 h, 0.1 nM estradiol agonist added; series mostly up to 92.4 µM; activity change, negative = cytotoxicity: at the top concentration; also: nearly all actives have a fitted effect of over 40% in size
Text: National Center for Advancing Translational Sciences [NCATS]
NIH Chemical Genomics Center [NCGC]
U.S. Environmental Protection Agency [EPA]
National Institutes of Environmental Health Sciences [NIEHS]
National Toxicology Program [NTP]
U.S. Food and Drug Administration [FDA]
Estrogen receptor (ER), a member of the nuclear hormone receptor plays an important role in development, metabolic homeostasis and reproduction. Two subtypes of ER, ER-alpha and ER-beta, have similar expression patterns with some uniqueness in both types. Endocrine disrupting chemicals (EDCs) and their interactions with steroid hormone receptors like ER causes disruption of normal endocrine function. Therefore, it is important to understand the effect of environmental chemicals in ER signaling pathway. For identifying ER antagonists, VM7Luc4E2 cell line was used to screen against Tox21 compound libraries.
VM7Luc4E2 cell line (provided by Denison MS, University of California) endogenously express full-length ER-alpha and is stably transfected with a plasmid containing four estrogen responsive elements (ERE) upstream of a luciferase reporter gene. The current screening for identification of ER-alpha inhibitors against Tox21 compound libraries used lower concentration (0.1 nM) of 17beta-Estradiol as a stimulator. The cytotoxicity of the Tox21 compound libraries against VM7Luc4E2 cell line was tested by measuring live-cell protease activity using CellTiter-Fluor assay in the same wells.
Tox21 Assay Protocol Summary:
VM7Luc4E2 cells were cultured in phenol red free assay medium containing 10% charcoal stripped FBS for 5 days prior to the assay. The cells were dispensed at 4,000 cells/well in 4 uL of assay medium into white wall/solid-bottom 1536-well plates (Corning Life Sciences, Corning, NY) using a Multidrop Combi (ThermoFisher Scientific, Waltham, MA) dispenser. After the assay plates were incubated at 37C and 5% CO2 for 24 hr, 23 nL of compounds dissolved in DMSO, positive controls or DMSO only was transferred to the assay plates by a Pintool station (Kalypsys, San Diego, CA). The transfer of compounds was followed by the addition of 1 uL of 0.1 nM (final concentration) agonist (17beta-Estradiol)/assay medium using a Flying Reagent Dispenser (FRD, Aurora Discovery, San Diego, CA). The plates were incubated at 37C and 5% CO2 for 22 hr. For cytotoxicity assay, 1 uL of CellTiter-Fluor reagent (Promega Corporation, Madison, WI) was added to each well using the FRD and after 30 min incubation at 37C and 5% CO2, The fluorescence intensity was measured using ViewLux plate reader (PerkinElmer, Shelton, CT).
% is scaled to controls: 0 for no effect and ±100 for the full control effect.

| Structure (SMILES) | activity change, negative = cytotoxicity | Potency |
| --- | --- | --- |
| CCCCN(CCCC)C(=S)SSC(=S)N(CCCC)CCCC | 0.753% (inactive) | – |
| OC/C(Br)=C(\Br)CO | 11.7% (inactive) | – |
| CC(C)C(=O)O | 4.21% (inactive) | – |
| CC1CC(=O)NN=C1c1ccc(NCC(C)(C)NCC(O)COc2cc(Cl)ccc2C#N)cc1 (stereo not given) | -27.4% [at 42.5 µM] (inactive) | – |
| Nc1ccc(S(=O)(=O)O)cc1 | 2.36% (inactive) | – |
| CC(Cl)C(Cl)Cl (stereo not given) | 4.59% (inactive) | – |
| C=CC(C)(C)CC(=O)OC | -2.05% (inactive) | – |
| CC(=O)Nc1ccccc1C | 0% (inactive) | – |
| CC[C@H](NC(=O)c1cc(F)ccc1NS(=O)(=O)c1cccc2cccnc12)c1ccccc1 | -19.3% (inactive) | – |
| C=CC(C)(O)CCCC(C)CCCC(C)CCCC(C)C (stereo not given) | 15.7% (inactive) | – |
| CCOC(=O)/C=C/C(=O)O | -4.01% (inactive) | – |
| C=CC(=C)CCCC(C)(C)OC(C)=O | 2.05% (inactive) | – |
| CC(CCO)CCc1ccccc1 (stereo not given) | 2.05% (inactive) | – |
| COC(=O)[C@@H]1CC2=CC(=O)CC[C@]2(C)[C@@]23O[C@@H]2C[C@@]2(C)[C@@H](CC[C@@]24CCC(=O)O4)[C@H]13 | 1.07% [at 42.5 µM] (inactive) | – |
| CC(=O)OCC(=O)[C@@]12OC(C)(C)O[C@@H]1C[C@H]1[C@@H]3C[C@H](F)C4=CC(=O)C=C[C@]4(C)[C@@]3(F)[C@@H](O)C[C@@]12C | 2.94% [at 42.5 µM] (inactive) | – |
| CC#N | 7.51% (inactive) | – |
| CO[Si](C)(OC)OC | 14.6% (inactive) | – |
| O=c1[nH]c2ccc(S(=O)CCN3CCC(Cc4ccc(F)cc4)CC3)cc2o1 (stereo not given) | -20.4% (inactive) | – |
| CSc1ccc(Oc2ccc(S(N)(=O)=O)cc2CN(C)C)cc1C | -22.1% (inactive) | – |
| CCOC(=O)[C@@H](C)Oc1ccc(Oc2nc3ccc(Cl)cc3o2)cc1 | -0.972% (inactive) | – |

| Structure (SMILES) | activity change, negative = cytotoxicity | Potency |
| --- | --- | --- |
| CN(C(=O)C(Cl)Cl)c1ccc(OC(=O)c2ccco2)cc1 | -1.24% [at 42.5 µM] (inactive) | – |
| O=C(N[C@@H](c1ccccc1)[C@@H]1CCCCN1)c1cccc(C(F)(F)F)c1Cl | -25.5% (inactive) | – |
| CC1CN(c2cc3c(cc2F)c(=O)c(C(=O)O)cn3-c2ccc(F)cc2F)CCN1 (stereo not given) | 6.15% [at 8.39 µM] (inactive) | – |
| CN1CCCN=C1/C=C/c1cccs1 | 4.36% [at 42.5 µM] (inactive) | – |
| CC(=O)Oc1ccc2c(c1)CC[C@@H]1[C@@H]2CC[C@]2(C)[C@@H](O)CC[C@@H]12 | 1.31% [at 42.5 µM] (inactive) | – |
| CC(C)(C)C(=O)O | 7.25% (inactive) | – |
| Cc1cc(O)c(C(C)C)cc1Cl | – | inactive |
| C/C=C(\C)C(=O)OCCC(C)CCC=C(C)C (stereo not given) | -0.207% (inactive) | – |
| CC(C)(C)C(=O)C(Oc1ccc(Cl)cc1)n1ccnc1 (stereo not given) | -2.32% [at 42.5 µM] (inactive) | – |
| O=C(O)Cc1ccc(-c2ccccc2)cc1 | 5.97% [at 42.5 µM] (inactive) | – |
| CCCCCCCCCOC(C)=O | 0.326% (inactive) | – |
| Brc1cc(-c2ccc(Br)c(Br)c2Br)cc(Br)c1Br | 4.94% [at 42.5 µM] (inactive) | – |
| Cc1ccc(S)cc1 | -5.93% (inactive) | – |
| CC(=O)CC(c1ccc([N+](=O)[O-])cc1)c1c(O)c2ccccc2oc1=O (stereo not given) | 2.73% [at 42.5 µM] (inactive) | – |
| O=C(CS)OCCOC(=O)CS | 1.23% (inactive) | – |
| O=C(Nc1ccccc1)Nc1ccccc1 | 3.04% (inactive) | – |
| Nc1ccc(Cl)cc1[N+](=O)[O-] | -7.21% (inactive) | – |
| CC1(C)O[C@@H]2C[C@H]3[C@@H]4CCC5=CC(=O)C=C[C@]5(C)[C@H]4[C@@H](O)C[C@]3(C)[C@]2(C(=O)CO)O1 | 0.546% [at 42.5 µM] (inactive) | – |
| CCOC(=O)N1CCC(n2c(=O)[nH]c3cc(Cl)ccc32)CC1 | -24.5% [at 42.5 µM] (inactive) | – |
| Nc1ccc(S(=O)(=O)O)c(N)c1 | 2.11% (inactive) | – |
